In PubChem BioAssay AID488841 (Sanford-Burnham Center for Chemical Genomics, 2010):
Screen size: about 1,400 compounds; about 380 (27%) were called active.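 How the source made its calls: active means mean inhibition above 50% across duplicate retests at 10 µM; inactive means the rest.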 The list shows a part of the results.

Test: yeast NALP1 reporter signal suppression – S. cerevisiae, luminescence, single concentration, NALP1 inhibitor project, confirmation (AID 488841);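 further: plate controls were DMSO in galactose medium for no effect and cells in plain SD medium for full effect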
Details: S. cerevisiae NALP1/ASC/Caspase-1 reporter, beta-gal luminescence; at 10 µM; hits give high values

Structure (SMILES)	inhibition
O=C(Nc1nc(-c2ccco2)c(-c2ccco2)s1)C1CCC1	39% (inactive)
C/C(=N\NC(=O)c1c[nH]c2ccccc12)c1ccco1	26.3% (inactive)
CCC(=O)c1ccc(OCC(O)CN2CCN(c3cccc(C(F)(F)F)c3)CC2)cc1 (centres undefined)	49.5% (inactive)
CCN(CC)S(=O)(=O)c1ccc(NS(=O)(=O)c2cccs2)cc1	16.4% (inactive)
Cn1cc(CC(=O)Nc2cccc(C#N)c2)c2ccccc21	26.6% (inactive)
Cc1ccc(S(=O)(=O)N(C(=O)c2ccncc2)c2ccc(OC(=O)c3ccncc3)c3ccccc23)cc1	28.8% (inactive)
CC1CCCCN1S(=O)(=O)c1cnc(Cl)c(Br)c1 (centres undefined)	68.1% (active)
O=C(Nc1ccc2c(c1)Cc1ccccc1-2)c1ccncc1	64.8% (active)
CSCc1ccc(C(=O)Nc2cc(C)cc(C)c2)cc1	76% (active)
COC(=O)C1=C(C)NC(C)=C(C(=O)OC)C1c1ccc(OC(=O)c2oc3ccccc3c2C)c(OC)c1	10.6% (inactive)
O=C(CCNc1n[nH]c(=O)[nH]c1=O)N/N=C/c1ccc(C(F)(F)F)cc1	26.9% (inactive)
O=c1cc(CSc2ccc(Cl)cc2)[nH]c2[nH]n(-c3ccccc3)c(=O)c12	29.9% (inactive)
Cc1nc(-c2ccccc2)sc1C(=O)CSc1ccccc1	42% (inactive)
CCN(CC)C1CC(=O)N(c2cccc(C)c2)C1=O (centres undefined)	57.5% (active)
CS(=O)(=O)n1nc(-c2ccc(Cl)cc2)nc1SCc1ccccc1	36.2% (inactive)
Cc1cccc(OC(=O)c2cn(C)nc2C(F)(F)F)c1C	43.7% (inactive)
Oc1c(Br)cc(Br)cc1C=Nc1cccnc1	36.4% (inactive)
Fc1ccc(N2CCN(Cc3cnc(Oc4ccc(Br)cc4)s3)CC2)cc1	25.8% (inactive)
Cc1c(Cl)sn(-c2ccc(Cl)cc2)c1=O	73.5% (active)
CC1CCN(c2ccccc2NC(=O)c2ccc(N3CCOCC3)c([N+](=O)[O-])c2)CC1	1.35% (inactive)
Cc1ccc(C(=O)c2c(NC(=O)c3ccncc3)sc3c2CCCC3)cc1	51% (active)
COc1ccc(/C=C2\COc3ccccc3C2=O)cc1OC	72.8% (active)
OCCNc1c2ccccc2nc2c(F)c(F)c(F)c(F)c12	34.6% (inactive)
Cc1ccc(S(=O)(=O)NCc2ccc(C(=O)NCCCN3CCC(Cc4ccccc4)CC3)cc2)cc1	22% (inactive)
Cc1[nH]c2ccccc2c1C(=O)CSc1nc2ncc(Cl)cc2[nH]1	25.4% (inactive)
O=C(O)CC1NC(=S)N(c2ccccc2)C1=O (centres undefined)	29.9% (inactive)
Cc1ccc(CN(C(=O)CNC(=O)c2cccs2)C(C(=O)NCC2CCCO2)c2ccccc2)cc1 (centres undefined)	20.4% (inactive)
NNC(=S)NCc1cccnc1	24.5% (inactive)
O=C(Nc1cccc(O)c1)c1cc(-c2ccco2)on1	74.8% (active)
